In PubChem BioAssay AID995 (National Center for Advancing Translational Sciences (NCATS), 2007):
About 710 (0.99%) of roughly 72,000 compounds were called active. Not shown: some 7% with an inconclusive outcome. Calls come from the whole dose curve; as a rule, active = well fitted inhibition curve with a large enough effect; inconclusive = small, poorly fitted or top-dose-only effect; inactive = no such curve, though single readings can be large or run the other way. The entries come from a sample that favours actives as a whole. Entries that show only a call come without a potency.

Assay: qHTS Assay for Inhibitors of the ERK Signaling Pathway using a Homogeneous Screening Assay; note: nearly all actives have a fitted effect of over 55% in size
Conditions: HEK293-V1b, vasopressin-stimulated pERK AlphaScreen; series mostly up to 57.5 µM
Excerpt: qHTS Assay for Inhibitors of the ERK Signaling Pathway using a Homogeneous Screening Assay; note: nearly all actives have a fitted effect of over 55% in size
NIH Chemical Genomics Center [NCGC]
NIH Molecular Libraries Screening Centers Network [MLSCN]
Assay Submitter (PI): Dr. Wei Zheng, NCGC/NIH
The Ras/extracellular-signal-regulated kinase (ERK) mitogen activated protein (MAP) kinase signaling pathway (ERK1/2 cascade) plays is a key role in transmitting signals from the cell surface to the nucleus (Nishida and Gotoh 1993; Chang and Karin, 2001). The cascade is initiated by the small G-protein Ras, which recruits Raf […], where activation occurs. Alternatively, this pathway can be activated by elevating intracellular cAMP.
Activation of the ERK pathway is essential in increased cell division and cell survival. Sustained and constitutive activation of the ERK pathway, however, has been linked to uncontrolled cell proliferation, increased cell survival, and tumor progression. Thus, the ERK has been as an attractive target for cancer chemotherapy in the past few years (Sebolt-Leopold and Herrera, 2004). Given its physiological and pathological importance, assessment of ERK phosphorylation has been broadly performed in both basic research and drug discovery. Most assays for the measurement of ERK phosphorylation use the antibody-based detection methods, such as western blot and ELISA. These assays require multiple reagent additions with cell wash steps and are not suitable for high throughout screening.
The current cell-based ERK phosphorylation assay was performed using AlphaScreen platform. AlphaScreen is a two bead-based proximity-dependent chemical energy transfer luminescent assay platform. The assay reagents (ERK SureFire(TM) kit) were supplied from TGR BioSciences (Australia). In the presence of specific antibodies, phosphorylated ERK will bring "donor" and "acceptor" beads to a proximity range (<200 nm), and subsequently lead a chemical luminescent reaction upon exciting donor beads with 680 nm laser. To exclude the assay-related false positives, we used a biotinylated rabbit IgG to perform counter-screen. The biotinylated antibody mimics the phosphorylated ERK1/2 for bringing streptavidin coated beads and protein-A coated beads to a proximity range for the AlphaScreen detection.
NCGC Assay Protocol Summary:
HEK293 cells stably expressing type-1 vasopressin receptor (V1b) were maintained in DMEM medium (Invitrogen, Carlsbad, CA) at 37C under a humidified atmosphere containing 5% CO2 and 95% air. The medium contained 10% FBS, 2 mM L-glutamine, non-essential amino acid, pyruvate and 50 U/ml penicillin and 50 ug/ml streptomycin (Invitrogen). The aliquots of frozen cells were stored at -135C and used for the compound screening. All compounds were screened as titrations from 0.6 nM to 46 uM final concentration. Vasopressin was used to stimulate the ERK phosphorylation pathway. The ERK phosphorylation in cells was determined using an AlphaScreen assay kit provided by PerkinElmer. Data were normalized to the controls for basal activity (DMSO only) and 100% activation (25 nM vasopressin). AC50 values were determined from concentration-response data modeled with the standard Hill equation.
(1) Seed 4 ul/well of resuspended frozen HEK293 cells containing 2000 cells in white 1536-well plates for overnight with 1% FBS at 37C under a humidified atmosphere containing 5% CO2 and 95% air.
(2) Add 23 nL compounds in DMSO solution. The final titration was 0.6 nM to 46 uM.
(3) Incubate at 37C for 30 min.
(4) Dispense 0.5uL vasopressin (25 nM in final)
(5) Incubate at 37C for 5 min.
(6) Dispense 0.5uL of 1:2 diluted 5x lysis buffer.
(7) Incubate at 37C for 10 min.
(8) Dispense 1.5uL of mixture of activation buffer and reaction buffer with AlphaScreen beads (streptavidin donor beads and protein-A acceptor beads, 10 ng/well for each).
(9) Incubate at room temperature for 5 hr.
(10) Detect the assay plate in an EnVision plate reader (PerkinElmer) using the AlphaScreen detection mode.
[…]
Potency is the fitted concentration of half-maximal effect.

SMILES	Potency	activity, negative = inhibition
Cc1ccc(OCC(=O)Nc2ccc(-c3nnc(-c4ccco4)o3)cc2)cc1	inactive	–
COC(=O)[C@@]1(Cc2ccccc2)[C@H]2c3cc(C(=O)N4CCCC4)n(Cc4ccc(C)o4)c3C[C@H]2CN1C(=O)c1ccccc1	inactive	–
Oc1ccccc1CNCc1ccccc1O	–	19.3% [at 11.5 µM] (inactive)
CC(C)CO/N=C1/C[C@@H](O)[C@@H](O)[C@@H]2[C@@H]3C(=O)N(C[C@@H]4CCCO4)C(=O)[C@H]3CC[C@@H]12	–	8.6% [at 11.5 µM] (inactive)
CC1(C)OC2CC(=O)OC[C@@]23C1CC(=O)[C@]1(C)C3CC[C@@]2(C)C(c3ccoc3)OC(=O)C3O[C@@]321 (stereo partly drawn)	inactive	–
COC(=O)[C@@H]1C[C@@]2(O)[C@H](O)[C@H](O)[C@H](O)C[C@H]2N1Cc1ccc(C(C)(C)C)cc1	inactive	–
Fc1ccc2[nH]c3c(N4CCSCC4)ncnc3c2c1	12.6 µM (active)	–
Clc1ccc(C2[C@H]3CN(CC4CCCCC4)[C@H](c4ccccc4)C34CC2(c2cccnc2)C4)cn1 (stereo partly drawn)	inactive	–
O=C1NS(=O)(=O)c2ccccc21	inactive	–
COCCn1c(=O)c(CCc2ccccc2)nc2cnc(N3CCNCC3)nc21	inactive	–
CCCCNc1nc(C)nc2c1nc(-c1ccccc1)n2CCCCN(CC)CC	inactive	–
Cc1nc2ccccc2c(=O)n1CCCn1ccnc1	inactive	–
Cc1cnc(CNc2cc(-c3c(C)noc3C)ncn2)cn1	inactive	–
CN(CCOc1ccc(CC2SC(=O)NC2=O)cc1)c1ccccn1 (stereo not drawn)	inactive	–
CC(=O)OCC(=O)[C@@]1(O)CCC2C3CCC4=CC(=O)CC[C@@]4(C)[C@]3(F)C(O)C[C@]21C (stereo partly drawn)	inactive	–
COC1[C@H](OC(N)=O)C(O)[C@H](Oc2ccc3c(O)c(NC(=O)c4ccc(O)c(CC=C(C)C)c4)c(=O)oc3c2C)OC1(C)C (stereo partly drawn)	inactive	–
COC(=O)[C@@H]1C[C@H]2CC[C@H](O)C[C@H]2N1Cc1ccc(N2CCN(C)CC2)cc1	inactive	–
CCn1c(COc2ccc(OC)cc2)nnc1SCC(=O)Nc1cc(OC)ccc1OC	inactive	–
CC/C=C/C/C=C/C/C=C/CCCCCCCC(=O)OCC	inactive	–
CCC(C)C(N)C1=NC(C(=O)NC(CC(C)C)C(=O)NC(CCC(=O)O)C(=O)NC(C(=O)NCCCCC2NC(=O)C(CC(N)=O)NC(=O)C(CC(=O)O)NC(=O)C(Cc3cnc[nH]3)NC(=O)C(Cc3ccccc3)NC(=O)C(C(C)CC)NC(=O)C(CCCN)NC2=O)C(C)CC)CS1 (stereo not drawn)	inactive	–
COc1ccccc1-c1nnc(SCC(=O)Nc2ccccc2)o1	25.1 µM (active)	–
CC(=O)O[C@]1(C(C)=O)CC[C@@H]2[C@@H]3C=C(C)C4=CC(=O)CC[C@@]4(C)[C@H]3CC[C@]21C	inactive	–
CCNc1ncc2ncc(=O)n(Cc3cccc(OC)c3)c2n1	inactive	–
C/C(=C\C(=O)c1cccnc1)Nc1ccc(C)c(C)c1	inactive	–

SMILES	Potency	activity, negative = inhibition
COc1ccc(OC)c(NC(=O)CSc2nc3cccnc3n2C)c1	20 µM (active)	–
C[C@@H]1/C=C\CC(=O)OC[C@H]2O[C@@H](C=C[C@@H]2O)[C@H](C)/C=C\CC(=O)OC[C@H]2O[C@H]1C=C[C@@H]2O	–	20.6% [at 11.5 µM] (inactive)
N#Cc1cccc(-c2ccc3ncnc(NCc4cccs4)c3c2)c1	inactive	–
COC(=O)C1=C(C)NC(=O)NC1/C=C/c1ccccc1 (stereo not drawn)	inactive	–
Cn1c(N)c(C(=O)COC(=O)c2cc(C(F)(F)F)nc3c(C(F)(F)F)cccc23)c(=O)n(C)c1=O	inactive	–
Cc1cc(OCC(=O)O)c(Cl)cc1Cl	–	-16.5% [at 11.5 µM] (inactive)
Cc1c(C)c2c(c(C)c1O)CC[C@@](C)(CN1CCN(c3cc(N4CCCC4)nc(N4CCCC4)n3)CC1)O2	inactive	–
COC(=O)[C@@]1(Cc2ccc(OC)cc2)[C@H]2c3cc(C(=O)N4CCCC4)n(Cc4ccc(C(F)(F)F)nc4)c3C[C@H]2CN1C(=O)c1ccccc1	inactive	–
CCC1=C(OC(=O)N(CC)CC)N2C(=O)OC(=NCC3CC3)[C@]2(C)[C@H]2C1=CC[C@H]1C(=O)N(CC(=O)OC)C(=O)[C@H]12	inactive	–
C=C[C@](C)(O)CCC1C(=C)CCC2[C@@](C)(CO)CCC[C@@]12C (stereo partly drawn)	inactive	–
O=C(NC1CCCCC1)C1c2ccccc2C(=O)N1Cc1ccco1 (stereo not drawn)	inactive	–
N#C/C(=C\c1ccc(O)c(O)c1)C(N)=O	inactive	–
Cc1noc(C)c1-c1nc(Nc2ccccc2)c2ccccc2n1	inactive	–
NS(=O)(=O)c1cc(Cl)c(Cl)c(S(N)(=O)=O)c1	inactive	–
CO[C@H]1COC(=O)[C@@H](OCc2ccccc2)/C=C\[C@H](C)[C@@H](OC)COC(=O)[C@H](OCc2ccccc2)/C=C\[C@@H]1C	–	30% [at 11.5 µM] (inactive)
CC(=O)OC1CCC2(O)CC1(C)CCC1C2CC1(C)C (stereo not drawn)	inactive	–
Cn1c(=O)[nH]c(=O)c2c1nc(Br)n2CCCCSc1nc2ccccc2o1	31.6 µM (active)	–
COc1ccc(CCC(=O)c2c(O)cc(OC3OC(CO)C(O)C(O)C3O[C@@H]3OC(C)C(O)C(O)C3O)cc2O)cc1O (stereo partly drawn)	inactive	–
NCCNCC1CCNCC1	–	-16% [at 11.5 µM] (inactive)
Cc1noc(C)c1-c1nccc(N2CCOCC2)n1	inactive	–
O=C(Nc1ccccc1)N[C@H]1C[C@H](C(=O)O)Nc2cc(Cl)cc(Cl)c21	inactive	–
CCC[C@@H]1C[C@@]1(CCC)C(NS(=O)(=O)c1cccc2cccnc12)c1ccc(Cl)cc1 (stereo partly drawn)	inactive	–
Nc1nc(N)c2[nH]c(CNc3ccc(C(=O)O)cc3)nc2n1	–	-2.04% [at 11.5 µM] (inactive)
N#Cc1cc2[nH]c(=O)c(=O)[nH]c2cc1[N+](=O)[O-]	inactive	–

SMILES	Potency	activity, negative = inhibition
CCCN(C/C=C\I)[C@@H]1CCc2cccc(O)c2C1	inactive	–
COC(=O)C1C(=O)c2c([nH]c(C(=O)OCCSC)c2C)CC1C (stereo not drawn)	inactive	–
CC(=O)c1ccc(-n2nnnc2SCC(=O)N2CCN(C(=O)c3ccco3)CC2)cc1	inactive	–
FC(F)(F)c1ccc(CN2C[C@@H]3C(c4ccccc4)C4(c5ccccc5)CC3(C4)[C@H]2c2ccccc2)cc1 (stereo partly drawn)	inactive	–
Cc1cc(C)cc(N)c1	inactive	–
CCCOC(=O)c1[nH]c2c(c1C)C(=O)CC(c1cc(OC)c(OC)c(OC)c1)C2 (stereo not drawn)	25.1 µM (active)	–
Oc1c(CN2CCOCC2)ccc(CN2CCOCC2)c1O	–	-4.14% [at 11.5 µM] (inactive)
O=C(O)c1ccc(C(=O)c2ccccc2C(=O)O)cc1C(=O)O	–	14.2% [at 11.5 µM] (inactive)
CC1(C)OC(C(O)(c2ccccc2)c2ccccc2)C(C(O)(c2ccccc2)c2ccccc2)O1 (stereo not drawn)	–	31.6% [at 11.5 µM] (inactive)
O=C(Oc1cc(OC(=O)c2ccccc2)c2c(c1)OC(c1ccc(OC(=O)c3ccccc3)c(OC(=O)c3ccccc3)c1)[C@@H](OC(=O)c1ccccc1)C2)c1ccccc1 (stereo partly drawn)	inactive	–
C=CCn1c(CSc2nc3ccccc3s2)nnc1SCC(=O)NCc1ccco1	inactive	–
CC1(C)OC2CC3C4CCC5=CC(=O)CCC5(C)C4(F)C(O)CC3(C)[C@]2(C(=O)CCl)O1 (stereo partly drawn)	inactive	–
O=C(CN1CCN(C2CCCCC2)CC1)Nc1ccccc1N1CCCCC1	25.1 µM (active)	–
CCOc1ccccc1-n1c(SCC(=O)NCc2ccco2)nnc1-c1ccncc1	inactive	–
Fc1ccc(-c2nnc3sc(-c4ccc5c(c4)OCO5)nn23)cc1	inactive	–
CCCn1c(-c2ccc(F)cc2)nc2c(NCC3CCCN3CC)nc(C)nc21 (stereo not drawn)	inactive	–
N#CCC(=O)NC(=O)NCC1CC1	inactive	–
CC(C)=CC1C(C(=O)O)C1(C)C (stereo not drawn)	inactive	–
N[C@H](C(=O)O)c1ccc(C(=O)O)c(O)c1	inactive	–
COc1ccc(CC(=O)Nc2ccc(-c3nnc(-c4ccccc4)o3)cc2)cc1	inactive	–
CC(=O)Oc1c2c(c3c(c1CC=C(C)C)O[C@@]14C(=CC5CC1C(C)(C)OC4(C/C=C(\C)C(=O)O)C5=O)C3=O)OC(C)(CCC=C(C)C)C=C2 (stereo partly drawn)	inactive	–
C=C(C)C1CC=C(CO)CC1 (stereo not drawn)	inactive	–
O=c1c(-c2ccc(F)cc2)nc2cnc(N3CCOCC3)nc2n1-c1ccccc1	inactive	–
CC(=O)c1cccc(NC(=O)c2ccncc2)c1	inactive	–

SMILES	Potency	activity, negative = inhibition
c1ccc(CCN2CCN=C2Cc2ccccc2)cc1	–	9.2% [at 11.5 µM] (inactive)
COC(=O)[C@@]1(Cc2ccc(F)cc2)[C@H]2c3cc(C(=O)N4CCCC4)n(Cc4ccc(OC(F)(F)F)cc4)c3C[C@H]2CN1C(=O)c1ccccc1	inactive	–
COc1cc(OC)c2c(c1Cl)OC1(C2=O)C(O)=CC(=O)CC1C (stereo not drawn)	inactive	–
COCCn1c(=O)c(-c2cccc(F)c2)nc2cncnc21	inactive	–
O=C(CSc1n[nH]c(-c2cccnc2)n1)Nc1ccnc2ccccc12	20 µM (active)	–
C=CCOC(=O)C(C(C)=O)C(NC(=O)OC)c1ccccc1 (stereo not drawn)	–	29.5% [at 11.5 µM] (inactive)
C=C1C(=O)C23C(O)C1CCC2[C@]12COC3(O)C(O)C1C(C)(C)CC[C@H]2O (stereo partly drawn)	inactive	–
N#CC1=C(N)Oc2cc(O)ccc2C1C1CCCCC1 (stereo not drawn)	25.1 µM (active)	–
CN(C)CCc1c[nH]c2ccc(Cn3cncn3)cc12	inactive	–
Cc1ccc(/C(=C/CN2CCCC2)c2ccccn2)cc1	inactive	–
COCCn1c(=O)c(-c2cc(F)cc(F)c2)nc2cncnc21	inactive	–
COc1ccc(OC)c(NC(=O)CSc2nc(N)c(-c3ccccc3)c(=O)[nH]2)c1	inactive	–
Cn1nnnc1SCC(=O)N1CCN(C(c2ccccc2)c2ccccc2)CC1	inactive	–
Cc1ccnc(N2CCC(C(=O)NC3CCCCCC3)CC2)n1	inactive	–
COC(=O)c1ccc(C23CC4(C2)[C@H](CN(Cc2cccnc2)[C@@H]4c2ccccc2)C3c2ccc(Cl)nc2)cc1 (stereo partly drawn)	inactive	–
Cn1c(=O)c(-c2ccccc2)nc2cnc(N3CCNCC3)nc21	inactive	–
CCOC(=O)c1cnc(SCC(=O)NCc2ccco2)nc1N	25.1 µM (active)	–
O=C(c1ccco1)N1CCC2(CC1)CN(c1ncccn1)C2	inactive	–
CN(C(=O)CN(CCO)CC(=O)N(C)C(C)(C)Cc1ccccc1)C(C)(C)Cc1ccccc1	inactive	–
COc1ccccc1N1CCN(C[C@@H]2CN3C(=O)N(C)c4ccccc4C3=N2)CC1	inactive	–
N#CC1=C(N)OC2=C(C(=O)CCC2)C1C1CC=CCC1 (stereo not drawn)	inactive	–
